# Rows were chosen to be rich in hits. Some 1.9% of all compounds tested hit in one or more screens of this group.
# HMGR II inh: inhibitors of class II HMG-CoA reductase from Enterococcus faecalis. purified E. faecalis HMGR, NADPH absorbance 340 nm kinetic. inhibition, % at 10 µM. hit rate 0.41% among 190,000. AID 1066;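 active means inhibition above a set limit, the median over all tested compounds plus 3 SD, cut at about 9.5% in these data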;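 further: enzyme runs in reverse so mevalonate oxidation gives rising NADPH absorbance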
# dFosB act: enhances mouse delta FosB homodimer DNA binding; AID 493131; purified delta FosB, TAMRA-CDK5 oligo fluorescence polarization; percent of positive-control signal above neutral wells; hit rate 0.99% among 340,000; activation, % at 25 µM; P13346;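 active means mean activation above about 17%, with every replicate also reaching it, limit read from the data, passing the limit was not always enough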
# Target sequence (P13346 whole entry, looked up): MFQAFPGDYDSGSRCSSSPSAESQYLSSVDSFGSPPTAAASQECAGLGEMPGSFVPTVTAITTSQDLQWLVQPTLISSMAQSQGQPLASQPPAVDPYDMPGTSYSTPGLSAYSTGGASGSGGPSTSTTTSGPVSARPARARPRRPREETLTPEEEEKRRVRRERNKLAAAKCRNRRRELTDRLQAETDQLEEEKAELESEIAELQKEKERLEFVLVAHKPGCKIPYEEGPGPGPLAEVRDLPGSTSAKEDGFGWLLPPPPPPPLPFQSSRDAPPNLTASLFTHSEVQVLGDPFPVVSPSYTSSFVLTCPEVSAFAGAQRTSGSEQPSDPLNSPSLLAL
# p47phox inh: blocks human p47phox regulatory protein of NADPH oxidases; P14598; p47phox/p22phox peptide binding, fluorescence polarization, 2 h; inhibition, % at 24.7 µM; hit rate 0.53% among 220,000;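 active means inhibition above about 30%, limit read from the data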
# 14-3-3 Bad PPI: disrupts binding of bovine 14-3-3 zeta to phospho-Bad peptide; hit rate 0.71% among 220,000; inhibition, % at 21.7 µM; P63103; TR-FRET 14-3-3zeta/Dy647-pBad peptide displacement, 1 h;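 active means inhibition above about 70%, limit read from the data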
# Hits are given with their value; - = inactive; ? = inconclusive; . = no result shown; [ ] = another dose, or the depositor's remark.
SMILES,HMGR II inh,dFosB act,p47phox inh,14-3-3 Bad PPI
CN(C)CCCNc1c2c(nc3ccccc13)CCC2,.,20,.,.
O=C(Nc1cnn(C23CC4CC(CC(C4)C2)C3)c1)c1cnn2c(C(F)(F)F)cc(-c3ccco3)nc12,-,-,32.6,76.6
O=S(=O)(Nc1cc(Sc2ncn[nH]2)c(O)c2ccccc12)c1ccccc1,-,-,-,70.6
Cc1ccc(Nc2nc(N)nc(-c3oc4ccccc4c3C)n2)cc1,-,76.5,-,-
CCCOC(=S)Nc1ccccc1,-,-,-,-
Cc1ccc(-c2nnc(N3CC(C)OC(C)C3)c3ccccc23)cc1 (stereo not drawn),-,-,-,75
CC(C)NCC(O)(c1ccc(Cl)cc1)c1ccc(Cl)cc1,13.1,-,-,-
CCS(=O)(=O)c1ccc(Sc2nncn2C)c([N+](=O)[O-])c1,-,-,124,-
Cc1cccc(C2Nc3ccccc3C(=O)N2c2ccc(F)cc2)n1 (stereo not drawn),9.8,-,-,-
Cc1ccc2nc(NC(=O)/C=C/c3ccc4c(c3)OCO4)sc2c1,-,-,-,-
O=C1CCCN1CC(CN1CCOCC1)Sc1nnnn1-c1ccccc1 (stereo not drawn),-,-,-,78.8
COc1ccc(OC)c(Nc2nc(=O)c3cccnc3s2)c1,-,-,60.2,-
O=S1(=O)N=C(Oc2cccc3ccccc23)c2ccccc21,-,-,-,86
O=c1oc2ccc3ccccc3c2cc1-c1nnc(-c2ccccc2)o1,-,-,-,-
CCCCNC(=O)c1cc2c(=O)n3cccc(C)c3nc2n(Cc2ccccc2)c1=N,-,-,-,74.8
Nc1nc(-c2ccc3c(c2)NC(=O)CO3)cs1,-,-,-,78
COC(=O)CSc1nnc(CNS(=O)(=O)c2ccc(C)cc2)n1C,-,-,-,-
COc1ccc2nc(NC(=O)C3CCCN(S(=O)(=O)c4cccs4)C3)sc2c1 (stereo not drawn),-,?,-,-
Cc1ccc(NC(=O)C2CC(=O)N(c3ccc4c(c3)OCCO4)C2)nc1 (stereo not drawn),.,-,.,.
Cc1c(NS(=O)(=O)c2ccc3c(c2)Cc2ccccc2-3)c(=O)n(-c2ccccc2)n1C,14,-,-,-
Cc1cccc2c(N)c3c(nc12)CCCC3 (tested in a mixture with another compound),-,-,-,-
CCCCC(=O)Nc1nn(CC(C)C)c2nc3ccccc3cc12,-,-,-,82
CCOCCn1c(=NC(=O)/C=C/c2ccccc2Cl)sc2cc(NC(C)=O)ccc21,-,-,-,-
C/C(=N\NC(=O)c1nnn(-c2nonc2N)c1C)c1ccc(OCc2ccccc2)cc1,.,-,.,.
CC(C)(C)NCC(O)(c1ccc(Cl)cc1)c1ccc(Cl)cc1,-,-,-,-
SMILES,HMGR II inh,dFosB act,p47phox inh,14-3-3 Bad PPI
CC(C)N1CCc2c(sc(NC(=O)c3ccco3)c2C(N)=O)C1,.,-,.,.
O=C(Nc1cc(Cl)cc(Cl)c1)C(NCCO)c1ccccc1 (stereo not drawn),-,-,-,79.6
Cc1ccc(S(=O)(=O)Nc2c(C)ccc3nsnc23)cc1,-,-,-,-
Cc1nc2ccc(S(=O)(=O)NC(C(=O)NCc3ccco3)C(C)C)cc2s1 (stereo not drawn),-,-,121.2,-
COc1ccc(-n2nc3c(N4CCC(C(=O)NCCc5ccccc5C)CC4)nnc(C)c3c2C)cc1,.,-,.,.
O=C(NNC(=O)c1ccccc1O)c1cccc(Br)c1,.,-,.,.
Cc1cc(/C=C2\SC(=S)NC2=O)c(C)n1-c1cccc(O)c1,.,-,-,-
CC(Sc1nc2ccccc2c(=O)n1CCCN1CCOCC1)C(=O)N1CCc2ccccc21 (stereo not drawn),.,-,.,.
COc1cccc(-c2ccc(-c3noc(-c4ccccc4F)n3)c(OC)n2)c1,-,-,-,-
O=c1[nH][nH]c2c(N=Cc3ccccc3O)ccc(F)c12,.,-,134,70
Cc1ccc2nc(NC(=O)C3CCN(S(=O)(=O)c4cccs4)CC3)sc2c1,-,33,-,-
COC(=O)N1CCCc2cc(C)ccc21,11,-,-,-
Cc1ccc2nc(NC(=O)C3CCN(S(=O)(=O)c4cccnc4)CC3)sc2c1,-,-,-,-
CN(CCOc1ccccc1Cl)Cc1ccccc1,.,-,.,.
CCOc1ccccc1N1CCN(Cc2cccc(OC)c2O)CC1,-,-,-,73.5
CN(C)C(CNC(=O)CCOc1ccccc1)c1ccco1 (stereo not drawn),21.2,-,-,-
O=C1c2cccc3cc([N+](=O)[O-])cc(c23)C(=O)N1/N=C/c1ccc(O)cc1O,.,-,-,97.3

# High-throughput results deposited in PubChem BioAssay by several laboratories.
